Test results: PubChem BioAssay (NCATS)
Inconclusive results are not listed. A number with no mark means an inactive call. Activity calls are given as the source filed them. Calls come from the whole dose curve; as a rule, active = well fitted cell-killing curve with a large enough effect; inconclusive = small, poorly fitted or top-dose-only effect, or effect the other way; inactive = no such curve, though single readings can be large or run the other way.

Assay: Quantitative High-Throughput drug screen in 47 multiple myeloma cell lines against the NCATS MIPE library collection: KMS12BM_JCRB cell viability assay (AID 1918971); note: nearly all actives have a fitted effect of over 35% in size
Details: KMS12BM myeloma viability, CellTiter-Glo ATP, 48 h; series mostly up to 45.8 µM; viability, % of DMSO: at the top concentration
In short: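 Steps: seed 500 cells per well; pin-transfer MIPE 4.0 library; incubate 48 h at 37C, 5% CO2, humidified; add CellTiter-Glo, 5 min room temperature; read luminescence.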
Potency is the fitted concentration of half-maximal effect.

SMILES	Potency
CN1CC[C@@H](c2c(O)cc(O)c3c(=O)cc(-c4ccccc4Cl)oc23)[C@@H](O)C1	132 nM (active)
NC(=O)Nc1cc(-c2cccc(F)c2)sc1C(=O)N[C@H]1CCCNC1	662 nM (active)
CN(C)Cc1c(C(=O)NCCOc2ccc(C(=O)NO)cc2)oc2ccccc12	469 nM (active)
Cc1[nH]nc2ccc(-c3cncc(OC[C@@H](N)Cc4ccccc4)c3)cc12	4180 nM (active)
COC(=O)[C@]12CCC(C)(C)C[C@@H]1[C@@H]1C(=O)C=C3[C@@]4(C)C=C(C#N)C(=O)C(C)(C)[C@@H]4CC[C@@]3(C)[C@]1(C)CC2	526 nM (active)
CC(C)C[C@H](NC(=O)CNC(=O)c1cc(Cl)ccc1Cl)B(O)O	132 nM (active)
O=C(CCCCCCNC(=O)c1cnc(N(c2ccccc2)c2ccccc2)nc1)NO	2960 nM (active)
CC=C1NC(=O)[C@H]2CSSCCC=C[C@H](CC(=O)N[C@H](C(C)C)C(=O)N2)OC(=O)[C@H](C(C)C)NC1=O	10.5 nM (active)
CC1=C(CO)C(=O)O[C@@H]([C@@H](C)[C@H]2CC[C@H]3[C@@H]4C[C@H]5O[C@]56[C@@H](O)C=CC(=O)[C@]6(C)[C@@H]4CC[C@]23C)C1	372 nM (active)
CC(=O)Nc1nc(C)c(-c2ccc(Cl)c(S(=O)(=O)NCCO)c2)s1	18700 nM (active)
O=C(Nc1cc(C(F)(F)F)cc(C(F)(F)F)c1)c1cc(Cl)ccc1O	833 nM (active)
O=C(Nc1cn[nH]c1-c1nc2ccc(CN3CCOCC3)cc2[nH]1)NC1CC1	5900 nM (active)

Assay: Quantitative High-Throughput drug screen in 47 multiple myeloma cell lines against the NCATS MIPE library collection: KMS12PE_JCRB cell viability assay (AID 1918972); note: nearly all actives have a fitted effect of over 30% in size
Details: KMS12PE myeloma viability, CellTiter-Glo ATP, 48 h; series mostly up to 45.8 µM; viability: at the top concentration
In short: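 Myeloma cell lines, 500 cells per well, exposed to MIPE 4.0 library compounds for 48 h at 37C, 5% CO2. Viability from ATP by CellTiter-Glo luminescence; normalised to DMSO (100%) and media-only (0%) wells.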

SMILES	Potency	viability
Cc1ccc(NC(=O)C2(c3ccc4c(c3)OC(F)(F)O4)CC2)nc1-c1cccc(C(=O)O)c1	41.8 nM (active)	–
COc1ccc(C(=O)CC2(O)C(=O)Nc3c(Cl)ccc(Cl)c32)cc1 (stereo not drawn)	1320 nM (active)	–
Cc1ccc(-c2ncn(-c3ccc(Nc4nccc(-c5cccc(N6CCOCC6)c5)n4)cc3)n2)cn1	59 nM (active)	–
CC(=O)c1c(C)c2cnc(Nc3ccc(N4CCNCC4)cn3)nc2n(C2CCCC2)c1=O	23500 nM (active)	–
CNC(=O)c1ccc(N2C(=S)N(c3cnc(C#N)c(C(F)(F)F)c3)C(=O)C23CCC3)cc1F	2960 nM (active)	–
CN(C)CC=CC(=O)Nc1cc2c(Nc3ccc(F)c(Cl)c3)ncnc2cc1O[C@H]1CCOC1	1180 nM (active)	–
C#Cc1cccc(Nc2ncnc3cc(OC)c(OCCCCCCC(=O)NO)cc23)c1	148 nM (active)	–
CC1(O)CC(c2nc(-c3ccc4ccc(-c5ccccc5)nc4c3)c3c(N)nccn23)C1 (stereo not drawn)	2350 nM (active)	–
CC(=O)OCC(=O)[C@@]1(O)[C@H](C)C[C@H]2[C@@H]3C=C(C)C4=Cc5c(cnn5-c5ccccc5)C[C@]4(C)[C@@H]3[C@@H](O)C[C@@]21C	8330 nM (active)	–
CC(C)(C)c1cnc(CSc2cnc(NC(=O)C3CCNCC3)s2)o1	526 nM (active)	–
CCS(=O)(=O)c1cccc(-c2cc(C(=O)NC3CCN(C)CC3)c(C)c3[nH]c4ncc(C)cc4c23)c1	3320 nM (active)	–
Cc1ccc(C(=O)Nc2cccc(C(F)(F)F)c2)cc1-c1ccc2nc(NCCN3CCOCC3)ncc2c1	2640 nM (active)	–
CNC(=O)c1ccccc1Nc1nc(Nc2ccc(N3CCOCC3)cc2OC)ncc1Cl	1050 nM (active)	–
OCCCNc1cc(-c2ccnc(Nc3cccc(Cl)c3)n2)ccn1	93.5 nM (active)	–
CC(C)c1ccccc1Cc1cc(C(=O)Nc2ccc(S(=O)(=O)c3ccccc3C(C)(C)C)cc2)c(O)c(O)c1O	–	117%
Cn1cc(-c2[nH]c3cc(NC(=O)[C@H](N)C4CCCCC4)cc4c3c2C=NNC4=O)cn1	1180 nM (active)	–
N#CCNC(=O)c1ccc(-c2ccnc(Nc3ccc(N4CCOCC4)cc3)n2)cc1	5260 nM (active)	–
CN1CC[C@@H](c2c(O)cc(O)c3c(=O)cc(-c4ccccc4Cl)oc23)[C@@H](O)C1	132 nM (active)	–
NC(=O)Nc1cc(-c2cccc(F)c2)sc1C(=O)N[C@H]1CCCNC1	469 nM (active)	–
Cc1[nH]nc2ccc(-c3cncc(OC[C@@H](N)Cc4ccccc4)c3)cc12	833 nM (active)	–
COC(=O)[C@]12CCC(C)(C)C[C@@H]1[C@@H]1C(=O)C=C3[C@@]4(C)C=C(C#N)C(=O)C(C)(C)[C@@H]4CC[C@@]3(C)[C@]1(C)CC2	662 nM (active)	–
CC(C)C[C@H](NC(=O)CNC(=O)c1cc(Cl)ccc1Cl)B(O)O	74.3 nM (active)	–
O=C(CCCCCCNC(=O)c1cnc(N(c2ccccc2)c2ccccc2)nc1)NO	5900 nM (active)	–
CC1=C(CO)C(=O)O[C@@H]([C@@H](C)[C@H]2CC[C@H]3[C@@H]4C[C@H]5O[C@]56[C@@H](O)C=CC(=O)[C@]6(C)[C@@H]4CC[C@]23C)C1	–	117%
CC(=O)Nc1nc(C)c(-c2ccc(Cl)c(S(=O)(=O)NCCO)c2)s1	5260 nM (active)	–
O=C(Nc1cc(C(F)(F)F)cc(C(F)(F)F)c1)c1cc(Cl)ccc1O	526 nM (active)	–
